The source made the active and inactive calls. Rule for the calls: active = hit-call score of the fitted dose curve at least 0.9, where 1 is the maximum; inactive = score below 0.9.
How the values were obtained:
[1] = read-out: Monokine induced gamma interferon (MIG), CXCL9 (gene 4283); experiment: BSK_BE3C_MIG: BioMAP Diversity Plus: BE3C Assay for Monokine induced gamma interferon (MIG) Biomarker Activity (AID 2283035); settings: primary human bronchial epithelial cells; actives raise or lower the signal;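 note: MIG protein measured by ELISA in BE3C cultures after 24 h of dosing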
Outline: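 hu bronchial epithelial 1° cells, 24 h cpd; MIG by ELISA; bidirectional fit, DMSO = baseline.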

[2] = read-out: Transforming growth factor beta 1 (TGFb1), TGFB1 (gene 7040); experiment: BSK_BE3C_TGFb1: BioMAP Diversity Plus: BE3C Assay for Transforming growth factor beta 1 (TGFb1) Biomarker Activity (AID 2283036;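 note: TGF-b1 protein level measured by ELISA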); settings: primary human bronchial epithelial cells; actives raise or lower the signal
Outline: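 Bronchial epithelial primary cells are treated with test chemical, then TGF-b1 is quantified by ELISA after 24 hours. Values derive from bidirectional fitting against DMSO, with cytotoxicity checked by SRB staining in parallel cultures.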

[3] = read-out: Plasminogen activator inhibitor-1 (PAI1), SERPINE1 (gene 5054); experiment: BSK_BE3C_PAI1: BioMAP Diversity Plus: BE3C Assay for Plasminogen activator inhibitor-1 (PAI1) Biomarker Activity (AID 2283037); settings: primary human bronchial epithelial cells; actives raise or lower the signal
Outline: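 Values derive from bidirectional fitting against DMSO baseline of PAI-1 levels, measured by ELISA in human bronchial epithelial cells 24 h after compound addition.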

[4] = read-out: urokinase plasminogen activator (uPA), PLAU (gene 5328); experiment: BSK_BE3C_uPA: BioMAP Diversity Plus: BE3C Assay for urokinase plasminogen activator (uPA) Biomarker Activity (AID 2283038); settings: primary human bronchial epithelial cells; actives raise or lower the signal;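 note: uPA protein level quantified by ELISA in cell cultures; uPA read one day after compound addition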
Outline: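 Primary human bronchial epithelial cells, uPA measured by ELISA 24 h after dosing. Bidirectional change relative to DMSO; cytotoxicity checked in parallel cultures by sulforhodamine B total-protein staining.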

[5] = read-out: Urokinase-type plasminogen activator receptor (uPAR), PLAUR (gene 5329); experiment: BSK_BE3C_uPAR: BioMAP Diversity Plus: BE3C Assay for Urokinase-type plasminogen activator receptor (uPAR) Biomarker Activity (AID 2283039); settings: primary human bronchial epithelial cells; actives raise or lower the signal;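 note: uPAR protein level measured by ELISA on the cells; cells exposed to compound for one day before measurement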
Outline: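 Steps: dose human primary bronchial epithelial cells, incubate 24 h, measure uPAR by ELISA, then fit gain- or loss-of-signal response bidirectionally relative to DMSO.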

[6] = read-out: Interleukin-6 (IL6), IL6 (gene 3569); experiment: BSK_CASM3C_IL6: BioMAP Diversity Plus: CASM3C Assay for Interleukin-6 (IL6) Biomarker Activity for (AID 2283040); settings: primary human coronary artery smooth muscle cells; actives raise or lower the signal
[7] = read-out: Tissue plasminogen activator (tPA), PLAT (gene 5327); experiment: BSK_BE3C_tPA: BioMAP Diversity Plus: BE3C Assay for Tissue plasminogen activator (tPA) Biomarker Activity (AID 2283041); settings: primary human bronchial epithelial cells; actives raise or lower the signal;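 note: tPA level quantified by ELISA one day after compound addition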
Outline: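 Gain- or loss-of-signal in tPA, measured by ELISA, derived by bidirectional fitting against DMSO. Cells: human primary bronchial epithelial; read at 24 h after chemical dosing.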

[8] = read-out: Interleukin-8 (IL8), CXCL8 (gene 3576); experiment: BSK_CASM3C_IL8: BioMAP Diversity Plus: CASM3C Assay for Interleukin-8 (IL8) Biomarker Activity (AID 2283042); settings: primary human coronary artery smooth muscle cells; actives raise or lower the signal;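 note: IL-8 protein level quantified by ELISA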
[9] = read-out: Human Leukocyte Antigen - DR isotype (HLADR), HLA-DRA (gene 3122); experiment: BSK_CASM3C_HLADR: BioMAP Diversity Plus: CASM3C Assay for Human Leukocyte Antigen - DR isotype (HLADR) Biomarker Activity (AID 2283043); settings: primary human coronary artery smooth muscle cells; actives raise or lower the signal;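 note: cell-surface HLA-DR protein level quantified by ELISA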
[10] = read-out: Macrophage colony-stimulating factor (MCSF), CSF1 (gene 1435); experiment: BSK_CASM3C_MCSF: BioMAP Diversity Plus: CASM3C Assay for Macrophage colony-stimulating factor (MCSF) Biomarker Activity (AID 2283044); settings: primary human coronary artery smooth muscle cells; actives raise or lower the signal;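 note: M-CSF protein amount quantified by ELISA after 24 h exposure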
[11] = read-out: Low-density lipoprotein receptor (LDLR), LDLR (gene 3949); experiment: BSK_CASM3C_LDLR: BioMAP Diversity Plus: CASM3C Assay for Low-density lipoprotein receptor (LDLR) Biomarker Activity (AID 2283045); settings: primary human coronary artery smooth muscle cells; actives raise or lower the signal;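 note: LDLR protein level on the cell surface quantified by ELISA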
[12] = read-out: Monocyte Chemoattractant Protein-1 (MCP1), CCL2 (gene 6347); experiment: BSK_CASM3C_MCP1: BioMAP Diversity Plus: CASM3C Assay for Monocyte Chemoattractant Protein-1 (MCP1) Biomarker Activity (AID 2283046); settings: primary human coronary artery smooth muscle cells; actives raise or lower the signal;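 note: MCP-1 level quantified by ELISA 24 h after dosing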
[13] = BSK_CASM3C_Proliferation: Cell Proliferation Assessment in the BioMAP Diversity Plus: CASM3C Assay (AID 2283047); settings: primary human coronary artery smooth muscle cells;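 note: sulforhodamine B total protein stain as relative cell number at 560 nm; sub-confluent cells exposed 48 h before staining; fitted both ways against DMSO so gain or loss of cell number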
[14] = read-out: Monokine induced gamma interferon (MIG), CXCL9 (gene 4283); experiment: BSK_CASM3C_MIG: BioMAP Diversity Plus: CASM3C Assay for Monokine induced gamma interferon (MIG) Biomarker Activity (AID 2283048); settings: primary human coronary artery smooth muscle cells; actives raise or lower the signal;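 note: MIG protein level measured by ELISA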
[15] = read-out: serum amyloid A (SAA), SAA1 (gene 6288); experiment: BSK_CASM3C_SAA: BioMAP Diversity Plus: CASM3C Assay for serum amyloid A (SAA) Biomarker Activity (AID 2283049); settings: primary human coronary artery smooth muscle cells; actives raise or lower the signal;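 note: SAA protein level quantified by ELISA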
[16] = BSK_CASM3C_SRB: Viability Assessment in the BioMAP Diversity Plus: CASM3C Assay (AID 2283050); settings: primary human coronary artery smooth muscle cells;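 note: total protein by SRB staining as cytotoxicity measure in parallel cultures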
[17] = read-out: Thrombomodulin, THBD (gene 7056); experiment: BSK_CASM3C_Thrombomodulin: BioMAP Diversity Plus: CASM3C Assay for Thrombomodulin Biomarker Activity (AID 2283051); settings: primary human coronary artery smooth muscle cells; actives raise or lower the signal;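 note: thrombomodulin protein level measured by ELISA 24 h after dosing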
[18] = read-out: Tissue Factor, F3 (gene 2152); experiment: BSK_CASM3C_TissueFactor: BioMAP Diversity Plus: CASM3C Assay for Tissue Factor Biomarker Activity (AID 2283052); settings: primary human coronary artery smooth muscle cells; actives raise or lower the signal;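 note: cell surface tissue factor protein level read by ELISA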
[19] = read-out: Urokinase-type plasminogen activator receptor (uPAR), PLAUR (gene 5329); experiment: BSK_CASM3C_uPAR: BioMAP Diversity Plus: CASM3C Assay for Urokinase-type plasminogen activator receptor (uPAR) Biomarker Activity (AID 2283054); settings: primary human coronary artery smooth muscle cells; actives raise or lower the signal;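 note: cell-surface uPAR protein level quantified by ELISA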
[20] = read-out: Interferon-gamma inducible Protein 10 (IP10), CXCL10 (gene 3627); experiment: BSK_hDFCGF_IP10: BioMAP Diversity Plus: hDFCGF Assay for Interferon-gamma inducible Protein 10 (IP10) Biomarker Activity (AID 2283053); settings: primary human foreskin fibroblasts; actives raise or lower the signal
Outline: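 Cells: human dermal foreskin fibroblasts. Exposure: 24 h post-dosing. Detection: IP-10 ELISA, with values expressed against DMSO controls and fitted in both directions.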

Measured: AC50

CN(C)c1ccc(N=NS(=O)(=O)O)cc1
inactive: [1] | [2] | [3] | [4] | [5] | [6] | [7] | [8] | [9] | [10] | [11] | [12] | [13] | [14] | [15] | [16] | [17] | [18] | [19]

CC[C@H]1CC[C@H](NCc2cc3c(cc2OC)[C@H]2C[C@H]2C(=O)N3C)[C@H](c2ccccc2)N1
inactive: [1] | [2] | [3] | [4] | [5] | [6] | [8] | [9] | [10] | [11] | [12] | [14] | [15] | [16] | [17] | [18] | [20] | [19]
active: [13] 7.17 µM

CC1(C)C(=O)N(Br)C(=O)N1Br
inactive: [1] | [2] | [3] | [4] | [5] | [6] | [8] | [9] | [10] | [11] | [12] | [13] | [14] | [15] | [16] | [17] | [18] | [20] | [19]

Cc1ccc(S(=O)(=O)O)cc1C
inactive: [1] | [2] | [3] | [4] | [5] | [6] | [7] | [8] | [9] | [10] | [11] | [12] | [13] | [14] | [15] | [16] | [17] | [18] | [20] | [19]

CC(C)CCCCCCCOC(=O)CCCCC(=O)OCCCCCCCC(C)C
inactive: [1] | [2] | [3] | [4] | [5] | [6] | [7] | [8] | [9] | [10] | [11] | [12] | [13] | [14] | [15] | [16] | [17] | [18] | [20] | [19]

CC(C)(O)c1coc(S(=O)(=O)NC(=O)Nc2c3c(cc4c2CCC4)CCC3)c1
inactive: [1] | [2] | [3] | [4] | [5] | [6] | [7] | [8] | [9] | [10] | [11] | [12] | [13] | [14] | [15] | [16] | [17] | [18] | [19]

CCN(C(=O)c1cc(C)cc(OC[C@H](C)Nc2ccncc2)c1)C(C)C
inactive: [1] | [2] | [3] | [4] | [5] | [6] | [7] | [8] | [9] | [10] | [11] | [12] | [13] | [14] | [15] | [16] | [17] | [18] | [19]

Cc1ccc(N)cc1O
active: [17] 11.2 µM
inactive: [1] | [2] | [3] | [4] | [5] | [6] | [7] | [8] | [9] | [10] | [11] | [12] | [13] | [14] | [15] | [16] | [18] | [20] | [19]

CC(C)=CCCC(C)=CC=O
inactive: [1] | [2] | [3] | [4] | [5] | [6] | [7] | [8] | [9] | [10] | [11] | [12] | [13] | [14] | [15] | [16] | [17] | [18] | [20] | [19]

CNS(=O)(=O)c1cc(C(=O)N2CCC(CCN3C4CCC3CC(n3c(C)nc5ccccc53)C4)(c3cccc(F)c3)CC2)c(Cl)cc1F (centres undefined)
inactive: [1] | [2] | [3] | [4] | [5] | [7] | [8] | [10] | [12] | [14] | [15] | [16] | [17] | [18] | [19]
active: [6] 5.62 µM | [9] 28.5 µM | [11] 5.4 µM | [13] 13.5 µM

Nc1cccc(N)c1
inactive: [1] | [2] | [3] | [4] | [5] | [6] | [7] | [8] | [9] | [10] | [11] | [12] | [13] | [14] | [15] | [16] | [17] | [18] | [20] | [19]

CCOCCO
inactive: [1] | [2] | [3] | [4] | [5] | [6] | [7] | [8] | [9] | [10] | [11] | [12] | [13] | [14] | [15] | [16] | [17] | [18] | [20] | [19]

Fc1ccccc1[C@@H](F)COC1CCC(Nc2ncnc3[nH]ncc23)CC1 (some centres undefined)
inactive: [1] | [2] | [3] | [4] | [5] | [6] | [7] | [8] | [10] | [11] | [12] | [14] | [15] | [16] | [17] | [18] | [20]
active: [9] 6.88 µM | [13] 29.2 µM | [19] 9.15 µM
